{"source": "PubChem BioAssay", "key": {"[1]": {"assay": "yeast 75Q aggregation reduction – 75Q-TubU reporter (AID 1593)", "conditions": "Yeast 75Q polyglutamine aggregation reporter"}, "[2]": {"assay": "restoration of touch response, mutant HTT neurons – whole organism, C. elegans mechanosensory neurons, N-terminal huntingtin (AID 1599)", "conditions": "C. elegans polyQ-huntingtin mechanosensory neurons, stronger effect = higher value"}, "[3]": {"assay": "blockers of cytochrome c efflux from mitochondria – biochemical, purified mitochondria (AID 1603);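 for all read-outs here: mouse liver mitochondria challenged with calcium chloride; signal normalized to the plate average as 100%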", "conditions": "stronger effect = lower value"}, "[4]": {"assay": "polyglutamine aggregate formation blockers (AID 1604)", "conditions": "polyglutamine-induced protein aggregation inhibition assay; stronger effect = higher value; tested at 2.5 µM"}, "[5]": {"assay": "glutamate transport activators, MN-1 cells, MN-1 cell line (AID 1612);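 for all read-outs here: tested at 1 µM final; 0% = mean of DMSO vehicle wells on each plate; positive means more glutamate uptake than control and negative means less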", "conditions": "MN-1 motor neuron cells, stronger effect = higher value"}, "[6]": {"assay": "GFP-Q80 aggregate reduction, neuronal-like cells, cell-based, NGF-treated PC12, GFPQ80 (AID 1614);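 for all read-outs here: lower means fewer inclusions and 0 means no inclusions at all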", "conditions": "PC12 NGF-treated GFP-polyQ80 inclusion reduction"}, "[7]": {"assay": "75Q-TubH aggregate inhibition, S. cerevisiae, yeast (AID 1616)", "conditions": "S. cerevisiae 75Q-TubH polyglutamine aggregation suppression; stronger effect = higher value"}, "[8]": {"assay": "P. berghei load reduction in hepatocytes – cell-based, HepG2, luciferase luminescence, HepG2 viability, primary screen (AID 624349; in the data active = parasite load remaining mostly below about 12%, no sharp cut-off; inactive = mostly above about 10%;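 for all read-outs here: 100% = mean of DMSO negative control wells on the same plate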)", "conditions": "P. berghei liver stage in HepG2, luciferase luminescence, concentration not given here; parasite load remaining: stronger effect = lower value; viability: measured here: HepG2 viability without parasites"}, "[9]": {"assay": "EMT-state selective cytotoxicity in co-culture – imaging, PC-3E GFP, TEM4-18 mCherry, primary screen (AID 1345086;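 active = compounds killing one labelled cell type while sparing the other, by normalised counts and ratio limits, not self-fluorescent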;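 for all read-outs here: cells exposed to compound for 72 h before imaging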;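 for red/green cell ratio (normalised): normalised mesenchymal count divided by normalised epithelial count so high means epithelial killing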)", "conditions": "PC-3E GFP / TEM4-18 mCherry co-culture, imaging cell counts, at 1 µM; for red/green cell ratio (normalised): actives lie on both sides"}, "[10]": {"assay": "viability loss with induced miR-34 in A549 – imaging, A549 dox-inducible miR-34, nuclei and caspase counts, primary screen (AID 1347080;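 active = compounds whose cell count with miR-34 switched on is under 0.7 times the count with it off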)", "conditions": "A549 miR-34 inducible, Hoechst nuclei count, 48 h"}, "[11]": {"target": "ATP-dependent translocase ABCB1 (Homo sapiens) (UniProt P08183)", "sequence (P08183 whole entry, looked up)": "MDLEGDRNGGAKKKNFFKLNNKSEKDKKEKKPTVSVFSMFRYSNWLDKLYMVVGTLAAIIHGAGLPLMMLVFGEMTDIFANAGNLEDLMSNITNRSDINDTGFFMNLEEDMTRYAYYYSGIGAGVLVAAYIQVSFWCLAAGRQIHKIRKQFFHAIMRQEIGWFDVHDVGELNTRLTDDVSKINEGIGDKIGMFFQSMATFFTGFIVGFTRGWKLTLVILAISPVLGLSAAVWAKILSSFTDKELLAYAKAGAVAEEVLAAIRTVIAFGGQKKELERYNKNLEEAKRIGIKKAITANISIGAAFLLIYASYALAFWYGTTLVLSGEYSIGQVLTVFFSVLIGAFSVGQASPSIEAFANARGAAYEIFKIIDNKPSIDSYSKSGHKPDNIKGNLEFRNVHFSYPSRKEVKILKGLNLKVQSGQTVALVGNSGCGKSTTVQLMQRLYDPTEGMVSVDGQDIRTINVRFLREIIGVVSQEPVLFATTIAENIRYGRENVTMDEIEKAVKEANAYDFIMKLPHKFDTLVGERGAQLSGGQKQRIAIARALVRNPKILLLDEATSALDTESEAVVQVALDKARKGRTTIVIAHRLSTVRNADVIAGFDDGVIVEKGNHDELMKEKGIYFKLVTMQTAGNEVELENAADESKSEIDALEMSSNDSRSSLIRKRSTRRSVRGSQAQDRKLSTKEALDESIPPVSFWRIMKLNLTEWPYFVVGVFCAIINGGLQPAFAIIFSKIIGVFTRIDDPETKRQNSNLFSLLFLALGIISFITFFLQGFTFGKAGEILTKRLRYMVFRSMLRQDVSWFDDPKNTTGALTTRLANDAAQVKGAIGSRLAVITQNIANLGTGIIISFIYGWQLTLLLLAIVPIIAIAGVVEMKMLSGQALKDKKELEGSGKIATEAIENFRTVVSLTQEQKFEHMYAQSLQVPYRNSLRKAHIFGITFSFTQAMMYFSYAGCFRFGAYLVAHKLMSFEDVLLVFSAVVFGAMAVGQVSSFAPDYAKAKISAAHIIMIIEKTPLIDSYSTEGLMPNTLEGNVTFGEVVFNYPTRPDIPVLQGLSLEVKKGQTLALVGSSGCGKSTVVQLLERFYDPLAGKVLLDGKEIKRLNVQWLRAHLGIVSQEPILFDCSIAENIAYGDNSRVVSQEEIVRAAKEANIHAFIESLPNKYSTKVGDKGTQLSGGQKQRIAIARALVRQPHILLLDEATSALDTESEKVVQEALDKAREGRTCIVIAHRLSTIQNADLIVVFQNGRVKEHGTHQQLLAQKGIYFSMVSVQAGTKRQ", "assay": "P-glycoprotein substrate transport blockade – cell-based (AID 377; in the data active = fluorescence slope change above about 50%)", "conditions": "MDR1-expressing cells, fluorescent substrate accumulation slope; stronger effect = higher value; concentration not given here"}, "[12]": {"assay": "compounds altering viability of human ES cells (AID 493140);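 note: cells exposed to compounds for four days before counting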", "conditions": "human embryonic stem cell survival screen; stronger effect = higher value"}, "[13]": {"system": "Aerobactin synthetase IucA (Klebsiella pneumoniae)", "assay": "inhibition of K. pneumoniae IucA enzyme – biochemical, Tocris library, absorbance (AID 1345561);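 note: 100% = enzyme without compound and 0% = no enzyme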", "conditions": "purified IucA enzyme assay, absorbance (OD) read-out; stronger effect = lower value;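 tested at 8 µM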"}, "[14]": {"system": "Aerobactin synthetase IucA (Klebsiella pneumoniae hvKP1)", "assay": "IucA enzyme inhibition, primary screen, biochemical, Spectrum library (AID 1346200);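 note: 100% = wells without compound and 0% = wells lacking enzyme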", "conditions": "malachite green pyrophosphate, A620, at 8 µM, stronger effect = lower value"}, "[15]": {"target": "Mitogen-activated protein kinase 7 (Homo sapiens) (UniProt Q13164)", "sequence (Q13164 whole entry, looked up, the tested form may be a part)": "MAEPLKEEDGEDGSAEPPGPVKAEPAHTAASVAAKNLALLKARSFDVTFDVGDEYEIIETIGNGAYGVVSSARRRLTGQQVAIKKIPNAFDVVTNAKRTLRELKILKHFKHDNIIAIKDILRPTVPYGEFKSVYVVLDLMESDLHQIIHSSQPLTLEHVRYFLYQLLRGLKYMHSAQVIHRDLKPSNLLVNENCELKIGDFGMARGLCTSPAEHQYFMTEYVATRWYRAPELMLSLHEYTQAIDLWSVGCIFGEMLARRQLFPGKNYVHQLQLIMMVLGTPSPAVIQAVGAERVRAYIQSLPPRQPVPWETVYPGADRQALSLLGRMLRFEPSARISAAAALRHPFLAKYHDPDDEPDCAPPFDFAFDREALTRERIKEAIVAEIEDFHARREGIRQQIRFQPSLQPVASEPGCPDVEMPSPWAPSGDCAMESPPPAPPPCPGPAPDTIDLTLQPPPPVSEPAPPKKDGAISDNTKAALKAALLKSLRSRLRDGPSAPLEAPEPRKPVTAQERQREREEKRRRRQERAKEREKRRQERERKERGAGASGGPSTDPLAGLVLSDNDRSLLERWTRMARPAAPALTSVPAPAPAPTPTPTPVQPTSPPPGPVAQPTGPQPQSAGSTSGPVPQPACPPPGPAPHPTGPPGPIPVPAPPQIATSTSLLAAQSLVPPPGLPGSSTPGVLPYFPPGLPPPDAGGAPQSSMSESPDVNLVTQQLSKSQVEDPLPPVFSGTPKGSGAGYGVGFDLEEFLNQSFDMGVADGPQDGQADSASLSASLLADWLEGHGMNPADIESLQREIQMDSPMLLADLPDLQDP", "assay": "Gal4-ERK5 driven luciferase induction – cell-based, HTS, primary screen (AID 1508626;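 active = luciferase signal above three times the same-plate solvent-only control wells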;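 note: luciferase driven by Gal4-ERK5 fusion binding five Gal4 sites before minimal TATA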)", "conditions": "HeLa Gal4-ERK5 transactivation, 18 h, at 5 µM, stronger effect = higher value"}, "[16]": {"assay": "galactose survival enhancers in mitochondrial complex I cybrids – cell-based, galactose medium, ATP luminescence, primary screen (AID 1645843;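 active = z-score of at least 1.8 in each of two replicates, scored against plate mean and spread of sample wells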;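 note: positive z means more ATP and so rescue of galactose-driven cybrid death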)", "conditions": "complex I mutant cybrid cells, 72 h, stronger effect = higher value"}, "[17]": {"assay": "compounds altering circadian rhythm period length – cell-based, LOPAC library, luminescence reporter (AID 2774)", "conditions": "circadian reporter cells, at 7 µM, actives lie on both sides"}, "[18]": {"system": "Hepatitis C virus NS3 helicase", "assay": "blockers of NS3h binding to ssDNA – biochemical, fluorescence polarization, LOPAC1280 library, primary screen (AID 687035; in the data active = inhibition above about 37%)", "conditions": "Purified HCV NS3 helicase, Cy5-dT15 ssDNA binding fluorescence polarization; stronger effect = higher value; concentration not given here"}, "[19]": {"assay": "compounds altering Cy5-DNA-NS3h complex signal – biochemical, LOPAC1280, artefact control for HCV NS3 helicase inhibitor project (AID 687037)", "conditions": "Cy5-DNA-NS3h complex fluorescence interference counterscreen"}, "[20]": {"system": "Aerobactin synthetase IucA (Klebsiella pneumoniae, hypervirulent)", "assay": "biochemical IucA inhibition screen of LOPAC library by absorbance (AID 1346212);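 note: 100% = no compound wells and 0% = no enzyme wells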", "conditions": "IucA enzyme assay, absorbance (OD) readout; stronger effect = lower value;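 tested at 8 µM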"}, "[21]": {"assay": "blockers of cellular phospholipid synthesis – cell-based, LOPAC library, screen 4, primary screen (AID 1347384)", "conditions": "animal cells, phospholipid biosynthesis inhibition screen; at 10 µM"}, "[22]": {"conditions": "measured here: epithelial PC-3E GFP cell survival"}, "[23]": {"conditions": "measured here: mesenchymal TEM4-18 mCherry cell survival"}, "[24]": {"conditions": "measured here: relative caspase fold change +Dox/-Dox"}, "[25]": {"conditions": "measured here: total cells with miR-34 induction, stronger effect = lower value"}, "[26]": {"conditions": "measured here: total cells without miR-34 induction"}}, "note": "Several values for one entry are separate records, joined by “and”; a condition that tells them apart may be missing. Equal entries are not always repeated. Inconclusive results are not listed. For part of these data: Results with a measured potency or affinity are listed apart. Activity calls are given as the source filed them. Unless noted, the rule behind the calls is not given here.", "data": [{"smiles": "CC(=O)O[C@H]1C[C@H](O[C@H]2[C@@H](O)C[C@H](O[C@H]3[C@@H](O)C[C@H](O[C@H]4CC[C@@]5(C)C(CCC6C5C[C@@H](O)[C@]5(C)[C@@H](C7=CC(=O)OC7)CC[C@]65O)C4)O[C@@H]3C)O[C@@H]2C)O[C@H](C)[C@H]1O[C@@H]1O[C@H](CO)[C@@H](O)[C@H](O)[C@H]1O", "note": "(some centres not stated)", "values": [{"measurement": "score", "setting": "[1]", "value": 1.1}, {"measurement": "rescue above control", "setting": "[2]", "value": 3.88}, {"measurement": "cytochrome c release ratio", "setting": "[3]", "value": 0.86}, {"measurement": "inhibition of aggregation", "setting": "[4]", "value": 100, "unit": "%"}, {"measurement": "glutamate uptake change", "setting": "[5]", "value": -5.55, "unit": "%"}, {"measurement": "inclusion score", "setting": "[6]", "value": 3}, {"measurement": "aggregation suppression score", "setting": "[7]", "value": 1.31}, {"measurement": "parasite load remaining", "setting": "[8]", "value": "31.4% (inactive) and 0.905% (inactive)"}, {"measurement": "viability", "setting": "[8]", "value": "50.8% and 15.3%"}, {"measurement": "red/green cell ratio (normalised)", "setting": "[9]", "value": "0.22 (inactive)"}, {"measurement": "normalised cell number", "setting": "[9]; [22]", "value": 0.27}, {"measurement": "normalised cell number", "setting": "[9]; [23]", "value": 0.06}, {"measurement": "fold change", "setting": "[10]; stronger effect = lower value", "value": "0.6 (active)"}, {"measurement": "fold change", "setting": "[10]; [24]", "value": 2.31}, {"measurement": "cell count", "setting": "[10]; [25]", "value": 258}, {"measurement": "cell count", "setting": "[10]; [26]", "value": 431}]}, {"smiles": "COc1cc2c(c(OC)c1OC)-c1ccc(O)c(=O)cc1C(N)CC2", "note": "(configuration not stated)", "values": [{"measurement": "fluorescence slope change", "setting": "[11]", "value": "63.7% (active)"}, {"measurement": "survival", "setting": "[12]", "value": "6 (inactive)"}, {"measurement": "parasite load remaining", "setting": "[8]", "value": "59.8% (inactive)"}, {"measurement": "viability", "setting": "[8]", "value": 94.7, "unit": "%"}, {"measurement": "red/green cell ratio (normalised)", "setting": "[9]", "value": "0.78 (inactive)"}, {"measurement": "normalised cell number", "setting": "[9]; [22]", "value": 1.21}, {"measurement": "normalised cell number", "setting": "[9]; [23]", "value": 0.95}]}, {"smiles": "Cc1ccc(C[N+](C)(C)C)o1", "values": [{"measurement": "remaining activity", "setting": "[13]", "value": "126% (inactive)"}, {"measurement": "activity remaining", "setting": "[14]", "value": "106% (inactive)"}, {"measurement": "fold change", "setting": "[10]; stronger effect = lower value, cell number ratio, induced over uninduced", "value": "0.971 (inactive)"}, {"measurement": "fold change", "setting": "[10]; [24]", "value": 0.883}, {"measurement": "cell count", "setting": "[10]; [25]", "value": 9440}, {"measurement": "cell count", "setting": "[10]; [26]", "value": 9720}, {"measurement": "luciferase signal", "setting": "[15]", "value": "100 AU (inactive)"}, {"measurement": "z-score", "setting": "[16]", "value": "0.545 (inactive)"}]}, {"smiles": "CC(N)Cc1c[nH]c2ccc(O)cc12", "note": "(configuration not stated)", "values": [{"measurement": "period change", "setting": "[17]", "value": "-0.08 h (inactive)"}, {"measurement": "inhibition", "setting": "[18]", "value": "-7% (inactive)"}, {"measurement": "fluorescence ratio (interference)", "setting": "[19]", "value": "0.9 (inactive)"}, {"measurement": "remaining activity", "setting": "[13]", "value": "105% (inactive)"}, {"measurement": "remaining activity", "setting": "[20]", "value": "122% (inactive)"}, {"measurement": "fold change", "setting": "[10]; stronger effect = lower value", "value": "1.02 (inactive) and 0.98 (inactive)"}, {"measurement": "fold change", "setting": "[10]; [24]", "value": "1.63 and 0.84"}, {"measurement": "cell count", "setting": "[10]; [25]", "value": "11100 and 9190"}, {"measurement": "cell count", "setting": "[10]; [26]", "value": "10900 and 9370"}, {"measurement": "outcome", "setting": "[21]", "value": "inactive"}, {"measurement": "z-score", "setting": "[16]", "value": "0.365 (inactive) and 0.08 (inactive)"}]}]}
